From PubChem BioAssay AID1745849 (National Center for Advancing Translational Sciences (NCATS), 2022)
About 320 (15%) of roughly 2,100 compounds were called active. Another 52% or so got no clear call; they are omitted. This is one part of the list. A number with no mark means an inactive call. The call rests on the fitted dose curve; in most records, active means well fitted cell-killing curve with a large enough effect; inconclusive means small, poorly fitted or top-dose-only effect, or effect the other way; inactive means flat fitted curve, though single readings scatter.

Assay: Viability Counterscreen for CMV-Luciferase Assay of Inhibitors of ATXN expression; further: nearly all actives have a fitted effect of over 55% in size
Conditions: HEK-293 CMV-luciferase cells viability, protease fluorescence, 24 h; activity change, negative = cytotoxicity: at the top concentration
Outline: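 In the same wells, a multiplexed format measured viability and then the CMV-luciferase signal in HEK-293 cells following 24 hr compound exposure at several concentrations. The viability substrate was Gly-Phe-AFC at 25 uM final.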
On the % scale 0 is the no-effect control and ±100 the full control effect; potency means the concentration at half of the fitted maximal effect.

Row | Compound | Potency | activity change, negative = cytotoxicity
1 | Cc1ccc(S(=O)(=O)c2c(N)n(CC3CCOC3)c3nc4ccccc4nc23)cc1 (centres undefined) | – | -8.96%
2 | COCC(=O)OC/C(O)=C(\C#N)c1nc2ccccc2[nH]1 | – | 9.99%
3 | O[C@@H]1[C@@H](O)C=C2CCN3Cc4cc5c(cc4[C@H]1C23)OCO5 (some centres undefined) | 6.31 µM (active) | –
4 | Cc1cc(SCC(=O)N/N=C/c2ccc(O)cc2O)c(C)cc1Br | 11.2 µM (active) | –
5 | Cc1cc(C)c2c(CC(=O)Nc3ccc(Cl)cn3)coc2c1 | – | -3.79%
6 | CN(C)c1ccc(C(=O)N/N=C/c2cc(Br)cc(Br)c2O)cc1 | – | 5.98%
7 | C/C(=C\C(=O)c1ccc(Br)cc1)NNC(=O)c1ccc(O)cc1 | 12.6 µM (active) | –
8 | CC(=O)c1sc(NC(=O)c2cc(-c3ccccc3)nn2-c2ccccc2)nc1C | – | 11.5%
9 | O=C(NCC1CC1)c1ccc2c(c1)S(=O)(=O)c1cc(Cl)ccc1C2=O | – | -10.1%
10 | CC(N)c1csc(NC(=O)c2cc(C(C)(C)C)nn2Cc2ccccc2)n1 (centres undefined) | – | 7.86%
11 | O=C(NN=C1CCCC1)c1cc(-c2ccc(F)cc2)nc2ccccc12 | – | 15.3% [at 57.5 µM]
12 | CC1Sc2ccc(S(=O)(=O)CCC(=O)N3CCN(c4cccc(Cl)c4)CC3)cc2NC1=O (centres undefined) | – | -24.1% [at 57.5 µM]
13 | COc1ccc(NC(=O)c2cc(-c3cc(Cl)ccc3OC)n[nH]2)cc1OC | 0.398 µM (active) | –
14 | CCc1nnc(NC(=O)c2ccc(S(=O)(=O)N(C)c3ccccc3)cc2)o1 | – | -10.5%
15 | CCC(=O)NC(c1ccco1)c1cc(Cl)c2cccnc2c1O (centres undefined) | – | -15%
16 | COc1ccccc1C(=O)Nc1nc(-c2ccc(S(=O)(=O)N3CCOCC3)cc2)cs1 | – | -25%
17 | CCCc1nc2c(c(=O)c3ccccc3n2C)c(=O)n1C1CCCCCC1 | 20 µM (active) | –
18 | O=C(CN1C(=O)c2ccccc2S1(=O)=O)N1CCc2ccccc21 | – | 2.08%
19 | CCOc1cc(CNCCO)cc(Br)c1OCc1ccccc1 | – | 2.53% [at 57.5 µM]
20 | Nc1ncn([C@@H]2O[C@H](CO)[C@@H](O)[C@H]2O)c(=O)n1 | 6.31 µM (active) | –
21 | CC(=O)c1ccc(N2CCN(CC(O)COC(c3ccccc3)c3ccccc3)CC2)cc1 (centres undefined) | – | -1.22%
22 | Cc1ccc2nc(-c3ccccc3)nn2c1 | – | 0.418%
23 | CCCCCC(=O)N/N=C(\C)c1ccccn1 | – | -20.9%
24 | CC(=O)Nc1ccc(CNc2nc(NC(C)C)nc3cc(-c4ccccc4)sc23)cc1 | 25.1 µM (active) | –
25 | CCOC(=O)c1c(C)nn(-c2ccc(NC(=O)/C=C/C(=O)O)cc2)c1C | – | -16.6% [at 57.5 µM]

Row | Compound | Potency | activity change, negative = cytotoxicity
26 | O=C(CSc1nnc(-c2ccc(Br)cc2)o1)Nc1cccc(C(=O)O)c1 | – | 24.3% [at 57.5 µM]
27 | COc1ccc(/C=N/Nc2cc(N3CCCC3)nc(N3CCCC3)n2)cc1 | 2.82 µM (active) | –
28 | CCOc1ccc(-c2c[n+]3c(n2-c2ccccc2)CCCCC3)cc1 | – | -17.8% [at 57.5 µM]
29 | CC(=O)c1ccc(S(=O)(=O)N2CCN(CCOc3ccc(Br)cc3)CC2)cc1 | – | -20.8%
30 | COc1cc2nc(N(C)C)nc(N)c2cc1OC | 25.1 µM (active) | –
31 | CCOC(=O)C(C(C)=O)c1c(Br)c(O)c(O)c2c(C(=O)c3ccc(C)cc3)coc12 (centres undefined) | 10 µM (active) | –
32 | COc1ccccc1N(C)S(=O)(=O)c1ccc(C(=O)Nc2ccc(N3CCOCC3)cc2)cc1 | – | -29.3% [at 57.5 µM]
33 | O=C(C1CC(=O)N(c2ccc3c(c2)OCCO3)C1)N1CCN(c2ccccc2)CC1 (centres undefined) | – | 1.88%
34 | Cc1csc2c(N3CCN(C(=O)Nc4ccc(Cl)c(Cl)c4)CC3)ncnc12 | – | -11.9%
35 | Cc1ccnc(NC(c2ccccc2)c2ccc3cccnc3c2O)c1 (centres undefined) | – | -17.1% [at 57.5 µM]
36 | COCCCNCCCOc1ccc(Cl)cc1C(C)(C)C | 25.1 µM (active) | –
37 | Cn1c(=O)c2cc(NC(=O)Nc3cccnc3)ccc2n1Cc1ccc(Cl)cc1 | – | -16.4% [at 57.5 µM]
38 | COc1cccc(CC(=O)Nc2nc(-c3ccc(OC)c(OC)c3)cs2)c1 | 28.2 µM (active) | –
39 | CCc1ccc(/C=C/C(=O)c2cc(Br)ccc(=O)c2O)cc1 | 28.2 µM (active) | –
40 | NC(=O)C1CCN(C2=C(Cl)C(=O)c3ccccc3C2=O)CC1 | – | 24.5% [at 57.5 µM]
41 | Cc1ccc(C(=O)N2CCN(c3ccc(NC(=S)NC(=O)c4cccs4)cc3)CC2)cc1 | – | 12.1%
42 | CC(=O)NC(c1ccco1)c1ccc2cccnc2c1O (centres undefined) | – | -22.3%
43 | OCC1(CCOc2ccccc2)CCN(CC2=Cc3cc(Cl)ccc3OC2)CC1 | – | -22.1% [at 57.5 µM]
44 | COc1cccc(CN(C)C(=O)c2ccc(OCC(=O)Nc3cccc(C(F)(F)F)c3)c(OC)c2)c1 | 17.8 µM (active) | –
45 | COc1ccc(/C=C/C(=O)Nc2cccc(F)c2)cc1S(=O)(=O)N1CCOCC1 | – | -29.3% [at 57.5 µM]
46 | Cc1ccc(-c2nc3ccc(Cl)cn3c2CC(C)(C)C)cc1 | – | 17.4%
47 | c1ccc(Cn2c(-c3ccccc3)c[n+]3c2SCCC3)cc1 | – | 6.56% [at 57.5 µM]
48 | C=CCc1cccc(/C=N/NC(=O)CCCNc2ccc(C)cc2)c1O | 20 µM (active) | –
49 | Cn1c(CO)c(-c2ccccc2)c2cc([N+](=O)[O-])ccc21 | – | 3.4%
